High-throughput results as filed in PubChem.
Giardia killer = kills Giardia lamblia. Giardia lamblia trophozoite viability. activity change, % at 7.66 µM, hits read low. 340,000 tested, 0.15% active; in the data active = activity change below about -80%; inconclusive = between about -30% and that limit;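 also: parasites exposed to compound for two days anaerobically before the ATP read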
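ATP-content bioluminescence gauges trophozoite survival. Cells (100/well) receive compound and incubate anaerobically for 48 hrs at 37 deg C; detection reagent follows for 15-30 min at room temperature.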
IL-1B inflam inh = inhibitors of inflammasome signaling (IL-1 beta secretion); THP-1 LPS/ATP IL-1B secretion, AlphaLISA, 16 h; hits give low values; activity change, % at 57.5 µM; 360,000 tested, 4.7% active; AID 743279; in the data active = activity change below about -50%; inconclusive = mostly about -30% to -49%
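THP-1 cells pretreated 1 hr with compounds (up to 57.5 uM final), then stimulated with LPS (250 ng/mL final) plus ATP (1.25 mM final); secreted IL-1B measured by AlphaLISA after 16 hr, decreased signal indicating inhibition.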
TDP1 block = TDP1 (human) enzyme inhibition; Q9NUW8; recombinant TDP1, AlphaScreen DNA substrate cleavage; Potency, µM (series often up to 130 µM), inactives show top-dose activity change, negative = inhibition, most hits filed as inhibitors; 350,000 tested, 0.28% active; AID 485290; also: potency is read from the fitted curve at half-maximal effect; nearly all actives have a fitted effect of over 40% in size
Target sequence (Q9NUW8 whole entry, looked up): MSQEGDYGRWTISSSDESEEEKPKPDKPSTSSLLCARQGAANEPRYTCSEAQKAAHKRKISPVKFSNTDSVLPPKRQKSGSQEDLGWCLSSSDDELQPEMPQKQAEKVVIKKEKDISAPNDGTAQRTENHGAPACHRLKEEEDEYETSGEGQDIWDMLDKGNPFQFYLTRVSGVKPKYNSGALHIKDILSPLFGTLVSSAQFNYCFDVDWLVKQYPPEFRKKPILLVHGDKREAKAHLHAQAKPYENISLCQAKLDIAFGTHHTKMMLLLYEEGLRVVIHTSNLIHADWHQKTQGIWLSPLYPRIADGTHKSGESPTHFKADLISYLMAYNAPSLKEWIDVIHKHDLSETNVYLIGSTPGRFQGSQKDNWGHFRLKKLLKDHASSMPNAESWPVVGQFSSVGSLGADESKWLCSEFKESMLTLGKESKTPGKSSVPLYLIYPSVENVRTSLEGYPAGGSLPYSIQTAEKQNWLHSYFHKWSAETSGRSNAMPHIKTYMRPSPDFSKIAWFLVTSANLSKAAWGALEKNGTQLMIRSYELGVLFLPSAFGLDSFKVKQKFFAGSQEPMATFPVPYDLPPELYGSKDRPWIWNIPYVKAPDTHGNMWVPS
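Tdp1 1 nM final; 15 min RT w/ cpd; substrate 15 nM, 5 min; beads 10 ug/ml, 10 min; AlphaScreen read. Neg ctrl: no enzyme.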
ELG1 DNA repair = blocks ELG1-dependent DNA repair in HEK293T cells; 330,000 tested, 2.3% active; Potency, µM (doses to about 46.1 µM), without a hit: at the highest dose activity change, negative = inhibition, actives largely listed as inhibitors; HEK293T ELG1-luciferase reporter, luminescence, 16 h; DNA damage induced by 5-fluorouridine; also: potency is read from the fitted curve at half-maximal effect; nearly all actives have a fitted effect of over 55% in size
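Quantitative HTS, concentration-response format. 2,000 cells/well co-treated with 5-fluorouridine and compound, 16 hr in 5% CO2 at 37 °C; ONE-Glo luminescence read after 30 min.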
TDP1 cell CPT = DT40-hTDP1 cell growth loss with CPT; chicken DT40 Tdp1-/-;hTDP1 cells + 20 nM CPT, ATP luminescence, 48 h; Potency, µM (doses to about 46.2 µM), for the others: at the highest dose activity change, negative = growth inhibition, usual class: inhibitors; 420,000 tested, 12% active; also: potency is read from the fitted curve at half-maximal effect; nearly all actives have a fitted effect of over 55% in size
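Chicken DT40 Tdp1-/- cells stably complemented with human TDP1 were seeded at 400 cells/well in medium containing 20 nM camptothecin, exposed to pin-transferred compounds, and grown at 37 °C for at least 48 hr. Viability was read as ATP luminescence.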
DT40 TDP1 no CPT = qHTS for Inhibitors of human tyrosyl-DNA phosphodiesterase 1 (TDP1): qHTS in cells in absence of CPT. 420,000 tested, 15% active. Potency, µM (series often up to 46.2 µM), inactives show at the highest dose activity change, negative = growth inhibition, actives largely listed as inhibitors. AID 686978, 2013. DT40 Tdp1-/- hTDP1 cells, no CPT, ATP luminescence, 48 h; also: potency is read from the fitted curve at half-maximal effect; nearly all actives have a fitted effect of over 55% in size
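Seeded 400 DT40-hTDP1 cells/well (vehicle DMSO, no 20 nM CPT); pinned compounds; ≥48 hr at 37 °C; CellTiter-Glo luminescence as viability measure.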
The depositor's hits bear a star; ? = inconclusive; · = no result shown; [ ] = dose if it differs, or a comment. Rows were chosen to be rich in hits. Some 19% of all compounds tested hit in one or more screens of this group. Unless noted, calls follow the shape of the dose curve; as a rule, active = well fitted curve in the direction sought with a large enough effect; inconclusive = small, poorly fitted or top-dose-only effect, or another doubt; inactive = no such curve, though single readings can be large; an effect the other way counts as inactive or inconclusive. % is scaled to controls: 0 for no effect and ±100 for the full control effect.

SMILES	Giardia killer	IL-1B inflam inh	TDP1 block	ELG1 DNA repair	TDP1 cell CPT	DT40 TDP1 no CPT
CCOC(=O)c1cccc(NC(=O)CSc2nc3ccccc3c(=O)n2CCOC)c1	-14.0	-3.3	-1.0%	20.6µM*	?	20.6µM*
Cc1ccc2nc(/C(C#N)=C\c3ccc(N4CCOCC4)o3)[nH]c2c1	4.9	-12.3	1.7%	?	13µM*	20.6µM*
O=C(COc1ccc(Cl)cc1Br)NC(=O)NC1CCCC1	-10.5	2.5	-16.1%	?	-5.1%	-7.5%
Cc1csc(NC(=O)CSc2nnc(Cn3c(=O)sc4ccccc43)n2-c2ccccc2)n1	22.8	?	7.4%	?	7.31µM*	-99.8%
CCN1CCN(C(=O)Cn2ncc3c4ccccc4n(Cc4ccccc4F)c3c2=O)CC1	·	·	7.6%	·	14.6µM*	18.4µM*
COc1ccc(-c2nnc(SCC(=O)Oc3cc(C)ccc3C)o2)cc1	·	·	2.9%	·	14.2%	-1.7%
O=C(CSc1ncc(CO)n1Cc1ccccc1)Nc1ccc(C(F)(F)F)cc1	·	·	5.3%	·	14.6µM*	23.1µM*
Cc1ccn2c(Nc3ccccc3C)c(-c3ccncc3)nc2c1	-13.2	-88.7*	-4.3%[12.3 µM]	?	16.4µM*	14.6µM*
CCOC(=O)c1ccc(NC(=O)CSc2nc(-c3ccc(OC)cc3)cc(C(F)(F)F)c2C#N)cc1	·	·	-2.1%	·	?	?
COc1ccc(CNc2ncnc3c2nc2n3CCCC2)cc1	·	·	3.7%	·	?	-17.7%
CCOC(=O)c1c(C)oc2nc(C)nc(NCCc3ccc(C)cc3)c12	·	·	-1.1%	·	20.6µM*	?
CCOc1ncccc1C(=O)Nc1cccc(S(=O)(=O)N2CCOCC2)c1	-5.9	17.1	0.3%	?	-16.8%	-27.9%
C/C=C(\C)[C@H](O)C[Si](C)(C)c1ccccc1	·	·	8.1%	·	·	·
COc1ccc(S(=O)(=O)N2CCCCC2)cc1NC(=O)c1cccc(S(=O)(=O)N2CCOCC2)c1	-17.4	0.0	·	·	?	?
CCCOc1cccc(C2C(C(=O)c3cccs3)=C(O)C(=O)N2Cc2cccnc2)c1 (configuration not stated)	21.0	57.4	2.7%	-5.0%	?	16.4µM*
Cc1cc(NC(=O)Cc2c(F)cccc2Cl)no1	-10.9	2.8	-2.3%	3.6%	14.6µM*	?
CCOC(=O)c1sc(N2C(=O)c3oc4ccc(F)cc4c(=O)c3C2c2ccc(C)cc2)nc1C (configuration not stated)	·	·	·	·	4.2%	-4.8%
O=C1CC(c2ccccc2C(F)(F)F)c2c(c3ccccc3[nH]c2=O)O1 (configuration not stated)	·	·	5.8%	·	5.0%	-11.8%
O=C(O)c1ccccc1C(=O)c1ccc2c(c1)N(Cc1ccc(Cl)c(Cl)c1)C(=O)CO2	-19.8	-52.9*	3.1%	?	-23.9%	?
CC(C(=O)N1CCCc2ccccc21)N1C(=O)c2ccccc2C1=O (configuration not stated)	3.9	20.9	1.3%[56.1 µM]	9.1%	-14.2%	?
Cc1ccc(S(=O)(=O)CC(=O)N2CCN(c3cccc(C(F)(F)F)c3)CC2)cc1	13.5	-0.9	0.8%	-8.8%	16.4µM*	20.6µM*
Cc1noc(C)c1C(=O)Nc1nc(-c2ccc(F)c(F)c2)cs1	11.6	-1.7	1.1%	3.9%	-25.8%	-29.2%
O=C(c1cccc(Cl)c1)N1CCN(C(=O)c2ccccc2F)CC1	15.6	-6.5	3.3%	-2.6%	-27.9%	-1.9%
COc1cccc(C2CC(=O)Nc3cc(C)c(C)cc32)c1 (configuration not stated)	·	37.9	·	·	?	14.6µM*
COc1ccc(C2CCc3cc4c(cc3C2=NO)OCO4)cc1OC (configuration not stated)	·	-5.3	·	·	?	14.6µM*
